HepG2 viability = counter-screen for TGF-b inhibitors: cytotoxicity in HepG2 cells. HepG2 CAGA-GFP viability, ATP luminescence, 18 h. Potency, µM (highest dose often 46.1 µM), inactives show at the highest dose activity change, negative = cytotoxicity, hits mostly cytotoxic. 410,000 compounds, 0.76% hits
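HepG2 CAGA-GFP cells (1000/well, DMEM with 1% FBS) received compound, then TGF-beta at 500 pg/mL final, and were incubated 18 hours at 37 degrees C. Viability was read by CellTiter-Glo luminescence. Media-only wells were set as complete cell-killing and DMSO as no toxicity.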
TGFb SMAD3 inh = blocks TGF-b signaling; HepG2 CAGA-GFP TGF-b/SMAD3 reporter, GFP fluorescence, 18 h; TGF-beta stimulated, 500 pg/mL final; Potency, µM (highest dose often 46.1 µM), without a hit: at the highest dose activity, negative = inhibition, usual class: inhibitors; 410,000 compounds, 1.2% hits; note: % is set by controls: 0 for no effect and ±100 for the full control effect; nearly all actives have a fitted effect of over 65% in size
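Cell-based qHTS in HEPG2 carrying a CAGA-GFP Smad reporter; compounds added before 500 pg/mL final TGF-beta, 18 h incubation at 37 degrees C, GFP fluorescence quantified per cell by imaging cytometry.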
ATXN2 expr inh = reduces ATXN2 reporter expression in HEK-293 cells; HEK-293 ATXN2-luciferase reporter, luminescence, 24 h; 360,000 compounds, 0.72% hits; Potency, µM (titrated, usually from 57 µM), inactives show at the highest dose activity change, negative = inhibition, hits mostly inhibitors; note: % is set by controls: 0 for no effect and ±100 for the full control effect; nearly all actives have a fitted effect of over 55% in size
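qHTS (up to 57 uM final) was run with 24 h compound exposure of reporter cells at 37 °C. Each well was multiplexed: SteadyGlo luminescence measured ATXN2-luciferase expression after a fluorogenic Gly-Phe-AFC viability readout (25 uM final).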
S2 tox = viability counter-screen for ATXN expression inhibitors. S2 cells (HEK-293 line with an ATXN2-luciferase reporter) viability, CellTiter-Fluor protease fluorescence, 24 h. Potency, µM (doses to about 56.7 µM), most hits filed as cytotoxic. 400,000 compounds, 0.49% hits. AID 651635; note: nearly all actives have a fitted effect of over 40% in size
HT1080 IDH1KD tx = HT-1080 IDH1 knockdown cell toxicity (counter line) | HT-1080 IDH1 knockdown viability, ATP luminescence, 48 h | Potency, µM (series often up to 46.1 µM), for the others: at the top dose activity, negative = toxicity, hits mostly cytotoxic | 360,000 compounds, 2% hits;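 note: 0% = DMSO wells and -100% = cell-free medium wells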
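Using the IDH1-knockdown HT-1080 line run in the same batch and compound series as the NT line, viability after 48 h at 37 °C was determined by CellTiter-Glo luminescence and expressed as % activity.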
HT1080NT lethal = kills 2HG-producing HT-1080-NT fibrosarcoma cells. HT-1080-NT fibrosarcoma viability, CellTiter-Glo ATP luminescence, 48 h. Potency, µM (highest dose often 46.1 µM), for the others: at the highest dose activity, negative = less viability, hits mostly cytotoxic. 360,000 compounds, 1.6% hits. AID 686970;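 note: NT is the 2HG producing partner of a matched IDH1 knockdown line; 0% = DMSO-treated cells and -100% = media-only wells without cells; nearly all actives have a fitted effect of over 55% in size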
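Fibrosarcoma NT cells, 750 per well in 5% FBS RPMI, were exposed to compound for 48 hours. Viability: CellTiter-Glo luminescence.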
* marks the source's active call; other numbers are inactive results; i = inactive; u = inconclusive; x = no result given. A selection: hits, their analogues and other compounds. The true share with any hit is near 3.9%. Calls come from the whole dose curve; as a rule, active = well fitted curve in the direction sought with a large enough effect; inconclusive = small, poorly fitted or top-dose-only effect, or another doubt; inactive = no such curve, though single readings can be large; an effect the other way counts as inactive or inconclusive. Potency is the fitted concentration of half-maximal effect.

SMILES	HepG2 viability	TGFb SMAD3 inh	ATXN2 expr inh	S2 tox	HT1080 IDH1KD tx	HT1080NT lethal
Cc1ccc(S(=O)(=O)Nc2cccc(C(=O)NCc3cccnc3)c2)cc1F	-23.3%	u	-12.4%	i	6.51µM*	u
CCOC(=O)c1ccc(-n2c(O)c(/C=N/NC(=O)C3COc4ccccc4O3)c3ccccc3c2=O)cc1 (stereo not given)	-42.1%	8.91µM*	-26.8%	i	-13.3%	-12.8%
CCOc1cc(C2Sc3ccccc3NC3=C2C(=O)c2ccccc23)ccc1O (stereo not given)	-34.8%	-32.9%	u	31.6µM*	x	x
CC(Oc1ccccc1F)C(=O)NNC(=O)CC(C)c1ccccc1 (stereo not given)	0.891µM*	-16.4%	6.8%	i	-2.8%	-2.7%
CC(=O)Nc1ccc(OCC(O)CN2CCN(S(=O)(=O)c3ccc(NC(C)=O)cc3)CC2)cc1 (stereo not given)	-2.8%	13.4%	-1.7%	i	-0.2%	0.1%
CCc1nnc(NC(=O)c2cccc(C(=O)Nc3nnc(CC)s3)n2)s1	-53.6%	0.251µM*	u	u	-12.9%	-0.9%
CC(=O)Nc1ccc(SCC(=O)c2ccc(Br)s2)cc1	-11.4%	u	30.3%	i	18.4µM*	25.9µM*
COc1ccc(Cl)cc1C(=O)Nc1ccc2nc3n(c(=O)c2c1)CCCC3	-3.0%	0.2%	14.3%	i	0.8%	-11.8%
Cc1cccc(N2CCN(C(=O)Cn3nc(Cc4cccnc4)c4ccccc4c3=O)CC2)c1C	-37.3%	u	x	x	x	x
CCOC(=O)C1CCCN(C(=O)c2ccc3c(c2)N(Cc2ccccc2)C(=O)c2ccccc2S3=O)C1 (stereo not given)	-1.4%	10µM*	7.7%	i	-3.0%	0.9%
O=C(N/N=C/c1c(Cl)cccc1Cl)c1n[nH]c2c1CCCC2	-24.2%	-3.5%	x	i	-0.8%	10.1%
O=C1OCC2=C1C(c1ccc3c(c1)OCO3)Sc1ccccc1N2 (stereo not given)	2.9%	-3.8%	-9.8%	i	-22.8%	-3.2%
CC1(C(=O)NCc2ccccc2)Cc2c(-c3cccc(C(F)(F)F)c3)ccnc2O1 (stereo not given)	-2.9%	u	-12.0%	i	3.66µM*	u
O=C(Nc1cccc(-c2csc(Nc3ccc(Cl)cc3)n2)c1)c1cccc(C(F)(F)F)c1	0.3%	u	u	u	u	u
Cc1ccc(C(=O)O/N=C/c2c(N3CCOCC3)n(C)c3ccccc23)cc1	-19.3%	-15.8%	u	u	3.55µM*	3.98µM*
O=C(NCCCN1CCN(c2cccc(Cl)c2)CC1)c1cnn(-c2ccc(F)cc2)c1-n1cccc1	10µM*	u	35.5µM*	u	x	x
CC(=O)/C(C#N)=C1\NC(=O)C(Cc2cc(Cl)ccc2Cl)S1 (stereo not given)	-50.9%	-25.9%	x	u	u	23.1µM*
COc1cc(Cl)c(C)cc1NC(=O)c1cc(CN2CCOCC2)on1	-25.4%	-2.2%	-1.7%	i	x	x
O=C(N/N=C/c1cc2c(cc1Br)OCO2)c1cccnc1	-12.9%	-20.1%	20.6%	i	0.9%	0.9%
CC1CCN(C(=O)Cn2c(-c3cccs3)cc3cc(Cl)ccc32)CC1	-21.3%	u	-10.8%	i	x	x
CCOCCCNC(=S)N1CCN(c2nc(-c3ccc(F)cc3)cs2)CC1	-42.1%	u	u	i	u	20.6µM*
COc1ccc(Cl)cc1NC(=O)c1nnn(Cc2cccc(C(F)(F)F)c2)c1N	-58.7%	u	u	u	x	x
O=C(O)c1ccc(CNCc2ccccc2Cl)s1	-2.4%	10.1%	9.6%	i	x	x
COc1ccc(C2/C=C\CN(C(=O)C3CCCC3)C(C)C(=O)N2Cc2ccc(F)cc2)cc1 (stereo not given)	-17.3%	u	x	x	x	x
CCCCCCCCCC[n+]1cccc2cc(Br)ccc21	-47.9%	u	x	x	x	x
COC(=O)[C@H](Cc1ccccc1)N(Cc1ccc(C)cc1)S(C)(=O)=O	-31.4%	-9.8%	x	x	x	x
CC(=O)c1ccc(N2C(=O)C3C(C2=O)C(C(=O)c2ccc(Cl)cc2)N2CCCC32)cc1 (stereo not given)	-21.4%	8.1%	36.7%	i	u	16.4µM*

Bioassay records: PubChem, National Center for Advancing Translational Sciences (NCATS)
